PubChem BioAssay AID1159580 (chemical genetic matrix, 2015)
Among all 5,500 compounds or so, about 2,000 (36%) were called active. Roughly 18% stayed inconclusive and do not appear here. Rule as the data show it: active = normalized growth mostly below about 0.91 (no sharp cut-off); inconclusive = no clear call, values can overlap the other calls; inactive = mostly above about 0.92. The list shows a part of the results.

Assay: chemical genetic growth profiling, strain panel (AID 1159580);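 also: tested at 20 µM; growth read once vehicle control cultures reached saturation at 30 °C; 1 = growth at the plate median or of vehicle wells; lower values mean less growth of the strain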
Details: S. cerevisiae deletion strains, growth OD

Measured: normalized growth

C[C@]12C[C@H](O)[C@H]3[C@@H](CCC4=CC(=O)CC[C@@]43C)[C@@H]1CC[C@@H]2C(=O)CO
inactive: locus YAL040C, strain CLN3, stronger effect = lower value 1.05 | locus YDR150W, strain NUM1, stronger effect = lower value 1 | locus YDR363W, strain ESC2, stronger effect = lower value 0.999 | locus YER002W, strain NOP16, stronger effect = lower value 1.01 | locus YGR078C, strain PAC10, stronger effect = lower value 1 | locus YNL175C, strain NOP13, stronger effect = lower value 1.02 | locus YNL197C, strain WHI3, stronger effect = lower value 1.02 | locus YNL224C, strain SQS1, stronger effect = lower value 1.02 | locus YOR083W, strain WHI5 (second series), stronger effect = lower value 1.02 | locus YPL241C, strain CIN2, stronger effect = lower value 1
